For 27 compounds, B-score results are on record in PubChem BioAssay AID449739 (Vanderbilt High Throughput Screening Facility, 2010).

About 4,200 (4.2%) of roughly 100,000 compounds were called active. This is one part of a sample in which actives are shown more often than they occur. A number with no mark means an inactive call.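 Rule for the calls: active = single-dose well whose peak fluorescence ratio is a statistical outlier from its plate by either plate-standardised score or position-corrected B-score; inactive = the rest.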

In the assay the target is Voltage-dependent T-type calcium channel subunit alpha-1H (Homo sapiens) (UniProt O95180). As to the kind of experiment: Cav3.2 calcium influx blockers – cell-based, Fluo-4 calcium fluorescence, FDSS, MLSMR library, primary screen (AID 449739). The note with it: Cav3.2-expressing cells, at 10 µM, stronger effect = lower value.
Voltage-dependent T-type calcium channel subunit alpha-1H (Homo sapiens), sequence (O95180 whole entry, looked up): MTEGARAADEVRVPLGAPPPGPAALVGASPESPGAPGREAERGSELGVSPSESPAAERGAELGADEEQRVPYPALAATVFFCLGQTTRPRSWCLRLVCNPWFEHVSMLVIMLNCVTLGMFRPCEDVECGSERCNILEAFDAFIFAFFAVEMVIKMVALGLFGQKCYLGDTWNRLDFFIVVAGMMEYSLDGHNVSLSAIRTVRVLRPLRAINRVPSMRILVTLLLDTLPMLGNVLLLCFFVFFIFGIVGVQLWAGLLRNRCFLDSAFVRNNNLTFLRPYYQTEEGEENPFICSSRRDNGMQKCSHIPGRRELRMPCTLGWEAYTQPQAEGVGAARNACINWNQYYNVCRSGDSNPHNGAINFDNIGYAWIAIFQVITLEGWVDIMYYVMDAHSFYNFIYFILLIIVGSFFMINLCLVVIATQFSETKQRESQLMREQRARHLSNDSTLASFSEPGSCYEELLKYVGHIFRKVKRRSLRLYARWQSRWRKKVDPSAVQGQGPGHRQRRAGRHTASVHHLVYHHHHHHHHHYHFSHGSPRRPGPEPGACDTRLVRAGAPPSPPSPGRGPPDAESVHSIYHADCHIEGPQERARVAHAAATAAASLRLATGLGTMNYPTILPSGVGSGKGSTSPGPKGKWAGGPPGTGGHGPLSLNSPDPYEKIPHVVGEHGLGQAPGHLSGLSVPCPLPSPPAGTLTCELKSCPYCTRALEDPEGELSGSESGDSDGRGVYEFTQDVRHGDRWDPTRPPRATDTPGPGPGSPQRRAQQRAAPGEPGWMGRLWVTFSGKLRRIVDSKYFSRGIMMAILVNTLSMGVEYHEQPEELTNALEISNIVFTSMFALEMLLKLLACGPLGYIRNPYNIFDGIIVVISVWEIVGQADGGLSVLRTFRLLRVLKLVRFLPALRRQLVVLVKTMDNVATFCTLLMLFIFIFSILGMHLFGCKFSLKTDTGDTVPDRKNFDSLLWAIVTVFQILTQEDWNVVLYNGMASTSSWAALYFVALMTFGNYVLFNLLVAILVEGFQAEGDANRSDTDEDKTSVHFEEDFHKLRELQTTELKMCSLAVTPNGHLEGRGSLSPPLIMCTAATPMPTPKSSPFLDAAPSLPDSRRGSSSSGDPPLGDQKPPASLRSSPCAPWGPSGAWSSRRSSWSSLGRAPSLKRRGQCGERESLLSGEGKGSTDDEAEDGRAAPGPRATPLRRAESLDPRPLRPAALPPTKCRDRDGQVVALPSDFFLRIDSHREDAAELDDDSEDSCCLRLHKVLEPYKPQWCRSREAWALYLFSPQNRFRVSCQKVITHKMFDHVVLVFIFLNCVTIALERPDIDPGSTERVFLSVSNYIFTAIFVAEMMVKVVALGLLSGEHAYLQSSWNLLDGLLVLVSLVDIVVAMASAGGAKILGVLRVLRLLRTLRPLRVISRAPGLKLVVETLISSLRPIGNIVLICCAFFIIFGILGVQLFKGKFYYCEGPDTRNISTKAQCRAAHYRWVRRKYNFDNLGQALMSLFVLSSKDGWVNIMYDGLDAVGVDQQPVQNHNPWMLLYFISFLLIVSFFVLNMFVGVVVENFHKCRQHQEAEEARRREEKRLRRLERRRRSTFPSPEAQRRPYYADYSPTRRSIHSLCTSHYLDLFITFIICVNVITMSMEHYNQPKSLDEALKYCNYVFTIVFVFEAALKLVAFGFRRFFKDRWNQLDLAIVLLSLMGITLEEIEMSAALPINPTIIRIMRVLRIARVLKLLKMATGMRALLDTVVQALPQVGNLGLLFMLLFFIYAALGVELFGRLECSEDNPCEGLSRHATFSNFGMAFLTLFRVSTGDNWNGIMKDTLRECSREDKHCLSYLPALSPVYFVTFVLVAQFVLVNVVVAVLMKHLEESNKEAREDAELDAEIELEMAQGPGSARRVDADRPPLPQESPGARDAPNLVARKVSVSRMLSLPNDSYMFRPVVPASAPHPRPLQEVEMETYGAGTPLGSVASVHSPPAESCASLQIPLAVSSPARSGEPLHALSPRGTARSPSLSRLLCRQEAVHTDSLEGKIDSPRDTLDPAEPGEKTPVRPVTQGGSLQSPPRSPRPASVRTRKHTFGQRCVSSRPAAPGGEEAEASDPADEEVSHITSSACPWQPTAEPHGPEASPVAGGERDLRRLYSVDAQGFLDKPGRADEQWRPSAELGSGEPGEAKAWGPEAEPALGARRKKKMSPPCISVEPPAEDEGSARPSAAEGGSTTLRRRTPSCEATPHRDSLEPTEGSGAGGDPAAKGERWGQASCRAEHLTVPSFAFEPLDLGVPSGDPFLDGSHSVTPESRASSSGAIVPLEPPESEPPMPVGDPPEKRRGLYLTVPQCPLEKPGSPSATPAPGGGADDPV
With `O=C(/C=C/c1cccs1)c1cc(Cl)ccc1OC(=O)N1CCOCC1`, the B-score is -1.17.
`Cc1ccc(C(=O)N/N=C/c2sc(=O)n(Cc3cccc(C(=O)O)c3)c2Cl)cc1`: the B-score was 2.4.
In the case of `Cc1ccc(Cn2c(C)nc3c(c2=O)c2nc4ccccc4nc2n3Cc2ccco2)cc1` it was -6.69 (active).
As to `Cc1nn(C)cc1C(=O)NNC(=S)Nc1ccc(Cl)cc1`, the B-score was -0.0884.
To `CC(C)(C)CN1C(=O)C(=O)NC[C@H]1Cc1cccc2ccccc12` belongs 0.844.
In the case of `COC(=O)c1sccc1NC(=O)CCC1CCCC1` it was -0.847; in that of `COc1ccc(CCN(C)C(=O)C2CCCN(Cc3ccc(OC)c(OC)c3)C2)cc1OC` (centres undefined), -0.0096; in that of `CC1Cc2ccccc2N1C(=O)CSc1nc2ccccc2o1` (centres undefined), -4.15 (active).
To `CCCC(=O)Nc1cc(OCC)c(NC(=O)NC2CCCCC2)cc1OCC` belongs 0.0578; to `N=c1ccn(CC(=O)NC(N)=O)c2ccccc12`, 1.07.
In the case of `CC(=O)c1cnc(SCCN2C(=O)c3ccccc3C2=O)nc1C`, the B-score is -0.173.
In the case of `CCOC(=O)c1cc2n(c1N)-c1ccccc1C2=O` it was -9.74 (active).
Take `CCOC(=O)Nc1ccccc1N1C(=O)c2ccccc2C1=O`: the B-score is 0.477.
For `CCOC(=O)c1cc2n(c1C)-c1ccccc1C2=O`, the B-score is -0.985.
On to `COc1ccc(C(=O)NN(C)c2nc(-c3ccccc3)cc(C)c2S(C)(=O)=O)cc1`, for which the B-score was 1.17.
Regarding `CSc1nc(N(C)NC(=O)c2cccc(C)c2)c2ccccc2n1`, the B-score is -7.16 (active).
In the case of `CN(NC(=O)c1ccccc1)c1nc2ccccc2nc1C(F)(F)F` it was -0.171; in that of `CCc1ccccc1NC(=O)/C(=C/c1ccccc1)c1ccccc1`, -4.21.
Take `O=C(/C=C/c1ccccc1)N/C(=C/c1ccccc1)C(=O)Nc1ccccc1O`: the B-score was -8.64 (active).
In the case of `O=C(/C=C/c1ccccc1)c1ccccc1O`, the B-score was 0.49.
In the case of `COC(=O)c1c(-c2ccsc2)oc2ccc(-c3cc(OC)c(OC)c(OC)c3)cc12`, the B-score was -0.846.
To `CCO[C@@H]1OC(C(=O)N2CCOCC2)=C[C@H](C)[C@H]1CCCO` belongs 0.155.
In the case of `Cc1ccc(NC(=O)N2CCSc3ccccc32)cc1`, the B-score was -0.746.
Take `Cc1ccc(CN(N=Nc2nonc2N)c2nonc2N)c(C)c1`: the B-score was -6.83 (active).
Regarding `c1ccc(COc2ccccc2CNCc2cccnc2)cc1`, the B-score is -0.314.
`CC1(C)CC(=O)C(C=NCCN2CCN(C(=S)Nc3cccc(Cl)c3)CC2)=C(O)C1`: the B-score was -0.563.
To `Cc1ccc(C)c(CSc2nc(-c3ccco3)nc3c2c(=O)n(C)c(=O)n3C)c1` belongs -0.668.
